# In PubChem BioAssay (NCI):
# About 83,000 compounds went through this panel and 20% of them were active in at least one assay; those are over-represented in the sample as a whole.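 The test compound was applied at a single concentration to cells in 96-well plates for 48 hours, and percent growth was recorded.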 Unmarked numbers belong to inactive results. Active and inactive are the calls of the source. Rule for the calls: active = growth percent below 10; inactive = the rest.
# Tests used:
# Assay in all cases: NCI-60 one-dose screen, 48 h (100 = growth as untreated, 0 = no growth, -100 = all killed)
# Details in all cases: 10 µM unless noted
# [1] = system: DU-145 prostate
# [2] = system: K-562 leukemia
# [3] = system: MALME-3M melanoma
# [4] = system: MDA-MB-231 breast
# [5] = system: RXF 393 renal
# [6] = system: SF-268 CNS
# [7] = system: SF-295 CNS
# [8] = system: SF-539 CNS
# [9] = system: UACC-257 melanoma
# [10] = system: M14 melanoma
SMILES,growth [1],growth [2],growth [3],growth [4],growth [5],growth [6],growth [7],growth [8],growth [9],growth [10]
S=C1CCSC(=S)N1CCCN1C(=S)CCSC1=S,73.3%,29.4%,74.2%,75.3%,57.9%,87.2%,105%,71.6%,89%,83.1%
O=S(=O)(Nc1ccc(Cl)cc1)c1ccc(-c2cnc(C3CC3)o2)cc1,12.6%,9.33% (active),46.3%,26.9%,-10.1% (active),43.5%,33.6%,-14.6% (active),56.1%,22%
Cc1oc(-c2ccc(Cl)cc2)nc1/C=C/C(=O)c1ccccc1,109%,99.1%,97.6%,101%,106%,97.1%,99.9%,99.5%,106%,104%
N=C(N)c1ccc(-c2ccc(-c3cc(Cl)cc(Cl)c3)o2)o1,-87.7% (active),-59.7% (active),-89.6% (active),-68.2% (active),-88.8% (active),-56.4% (active),-83.5% (active),-85% (active),-73% (active),-54.1% (active)
O=C1c2cccnc2C(=O)c2c1c(C(=O)NCCn1ccnc1)c1ccccn21,29.9%,29.3%,-68.8% (active),13.6%,59.7%,23.6%,29.5%,9.99% (active),-29% (active),7.17% (active)
CSc1nc2sc3c(c2c(=O)n1-c1ccc([N+](=O)[O-])cc1)CCCCC3,99%,94.1%,91.4%,75.3%,84.1%,98.7%,68.8%,95.3%,91.2%,94.9%
O=C(c1ccc(Cl)cc1)N1CCN(c2ccnc3cc(Cl)ccc23)CC1,112%,77.1%,84.4%,89.1%,77.5%,100%,95.8%,100%,91%,98%
CN[C@]12CC3(C=CC(=O)C=C3)O[C@@]1(Cc1ccc(OC)cc1)N(C)C(=O)N2,85.2%,7.19% (active),11.2%,76.9%,43.7%,66.4%,103%,12.2%,41%,9.52% (active)
N#Cc1c(NC(=O)c2ccccc2)sc2c1CCC(=O)C2,40.7%,4.06% (active),-12.9% (active),-11.3% (active),-1.37% (active),16%,21.7%,-28.4% (active),2.08% (active),14%
CC(C)(C)c1cc(-c2nc3ccc(N4CCN(S(C)(=O)=O)CC4)cc3[nH]2)cc(C(C)(C)C)c1O,99.1%,78.4%,82.4%,104%,92.6%,93.1%,91.1%,86.5%,98.9%,98.3%
COC(=O)c1c2c(c(C)[n+]([O-])c1C)C(=O)C(NCc1ccc(Cl)cc1)=CC2=O,86.6%,28.7%,-75.4% (active),48.7%,86.6%,76.8%,87.6%,85.3%,17.8%,39.6%
